# Results taken from ChEMBL document CHEMBL1157539, “Thousands of chemical starting points for antimalarial lead identification” (Nature, 2010).
# System: Plasmodium falciparum
# Test: GSK_TCMDC: Inhibition of Plasmodium falciparum Dd2 in whole red blood cells, using parasite LDH activity as an index of growth. Test compounds present at 2uM
# Format: functional
row,SMILES,Inhibition
1,CN(C)Cc1ccc(-c2ccc3c(Nc4ccc(Oc5ccccn5)cc4)ccnc3c2)o1,100%
2,Fc1cccc(Cl)c1-c1nc(NCCC(c2ccccc2)c2ccccc2)no1,87%
3,O=C(NOCCOc1ccccc1)c1ccccc1,0%
4,C=C[C@H]1CN2CC[C@H]1C[C@@H]2[C@@H](O)c1ccnc2ccc(OC)cc12 [QUINIDINE],95%
5,COc1ccc2nccc(N3CCC(SCCNS(=O)(=O)c4ccc5c(c4)OCCO5)C3)c2n1.Cl (configuration not stated),87%
6,COc1ccc(NC(=O)c2ccc3[nH]c(-c4ccc(Cl)cc4)cc3c2)cc1OCCN(C)C,78%
7,Cc1ccc(NC(=O)Nc2ccccc2F)cc1-c1ccc(C(=O)Nc2ccncc2)cc1,54%
8,O=C(NCC1CC1)C1CCN(C(c2ccccc2)c2nc3ccccc3s2)CC1 (configuration not stated),49%
9,CCOc1cccc(C(=O)Nc2nonc2-c2ccc(OC)c(OC)c2)c1,95%
10,Fc1cccc(COc2ccc(Nc3ncnc4cc(/C=C/[C@@H]5CCCN5)sc34)cc2Cl)c1,56%
11,COc1cc(Nc2nccc(N3CCC(NS(=O)(=O)c4ccc(NC(C)=O)cc4)CC3)n2)cc(OC)c1OC,42%
12,Br.Cc1cccc2c(CON3C(N)=NC(N)=NC3(C)C)cccc12,94%
13,CN(Cc1ccccc1)C1CCCN(c2cc(NC(=O)c3ccc(F)cc3)ccn2)C1.O=C(O)C(F)(F)F (configuration not stated),95%
14,Cc1cc(N(C)C)nc(Nc2ccc(NS(=O)(=O)c3ccccc3)cc2)n1,11%
15,O=C(Nc1ccc(OC2CCN(Cc3ccsc3)C2)c(Cl)c1)c1ccc(F)cc1.O=C(O)C(F)(F)F (configuration not stated),73%
16,COc1ccc2c(=NN=Cc3ccc(F)cc3)cc(C)[nH]c2c1,99%
17,Br.CCC(CCON1C(N)=NC(N)=NC1(C)C)c1ccc(Cl)c(Cl)c1 (configuration not stated),98%
18,CC1CN(c2ccc3occ(C(=O)Nc4ccc(-c5ccncc5)c(Cl)c4)c3c2)CC(C)N1C.Cl (configuration not stated),96%
19,O=C(O)C(F)(F)F.O=C1CCCN1CCCNCc1cccc(-c2ccc(-c3nc4ccccc4[nH]3)s2)c1,0%

row,SMILES,Inhibition
1,CC12CCC(C(=O)N(CC(O)Cn3c4ccc(Cl)cc4c4cc(Cl)ccc43)C1=O)C2(C)C (configuration not stated),99%
2,O=C(/C=C/C=C/c1ccc(Cl)c(Cl)c1)NCCCCCN1CCCC2CCCCC21 (configuration not stated),48%
3,Cn1nc(C(=O)N2CCC(c3[nH]ncc3Cc3ccccc3)CC2)c2ccccc2c1=O,95%
4,NC1=NC(c2ccccc2)(c2ccccc2)C(=O)N1CCCCc1ccccn1,56%
5,COc1ccccc1NC(=O)Nc1cccc(-c2cccc(-c3nc4cc(C(F)(F)F)ccc4[nH]3)c2)c1,97%
6,CS(=O)(=O)c1ccc2c(c1)CCN(CCC1CCC(NC(=O)C(=Cc3cccc(C#N)c3)c3ccc(-c4ccccc4)cc3)CC1)CC2 (configuration not stated),13%
7,Cc1cc(C(F)(F)F)n2nc(C(=O)N(C)Cc3cncn3Cc3ccc(F)cc3)cc2n1,96%
8,Cc1cc(CNCCCCCCNCc2cccc([N+](=O)[O-])c2)ccc1O,0%
9,Cn1c(-c2ccccc2)cc2c3c(=O)cc(C(F)(F)F)[nH]c3ccc21,49%
10,O=C(NCCCCCN1CCC(c2c[nH]c3ccccc23)CC1)Nc1ccc(Cl)cc1Cl,15%
11,CCC(CC)OC(=O)C(C)c1cccc(C(=O)c2ccccc2)c1 (configuration not stated),0%
12,CCn1c2ccccc2c2cc(C=NN=c3cc(C)[nH]c4ccccc34)ccc21,97%
13,CCCCCCN1CCCN(Cc2ccc(C(=O)Nc3ccc(F)c(F)c3)cc2)CC1.O=C(O)C(F)(F)F,48%
14,CCCCCNC(=N)c1ccc(OCCCCCOc2ccc(C(=N)NCCCCC)cc2)cc1.Cl,98%
15,Cc1ccc(Nc2nccc(Nc3ccc4c(C)n[nH]c4c3)n2)cc1F.Cl,1%
16,CCC(Nc1noc(-c2c(-c3ccccc3)noc2C)n1)c1ccccc1 (configuration not stated),85%
17,CCCCN(CCCC)CCCN(CCCN(CCCC)CCCC)c1cc(C)nc(Nc2ccc3cc(Br)ccc3c2)n1.Cl,99%
18,COc1ccc2c(NN=Cc3ccccc3F)ccnc2c1,99%
